From PubChem BioAssay AID1159580 (chemical genetic matrix, 2015)
The whole screen tested about 5,500 compounds, of which about 2,000 (36%) were called active. About 18% were inconclusive and are not listed. No stated cut-off is given here; in the data, active means normalized growth mostly below about 0.91 (no sharp cut-off); inconclusive means no clear call, values can overlap the other calls; inactive means mostly above about 0.92. The list shows a part of the results.

Assay: chemical genetic growth profiling, strain panel (AID 1159580);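 further: tested at 20 µM; growth read once vehicle control cultures reached saturation at 30 °C; 1 = growth at the plate median or of vehicle wells; lower values mean less growth of the strain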
Details: S. cerevisiae deletion strains, growth OD

Measured: normalized growth

N[C@H](Cc1cc(I)c(Oc2ccc(O)c(I)c2)c(I)c1)C(=O)O
inactive: locus YJR075W, strain HOC1, hits give low values 1 | locus YKL009W, strain mrt4, hits give low values 1.03 | locus YKL068W, hits give low values 0.998 | locus YKL085W, strain MDH1 (second series), hits give low values 0.991 | locus YKL085W, strain MDH1, hits give low values 0.991 | locus YKL160W, strain elf1, hits give low values 0.965 | locus YKL190W, strain CNB1, hits give low values 1.01 | locus YKR026C, strain gcn3, hits give low values 0.999 | locus YKR091W, strain srl3, hits give low values 0.998 | locus YLL001W, strain dnm1, hits give low values 0.989 | locus YLL026W, hits give low values 1 | locus YLL041C, strain sdh2, hits give low values 1 | locus YLR027C, strain aat2, hits give low values 0.968 | locus YLR039C, strain RIC1, hits give low values 0.964 | locus YLR058C, strain SHM2, hits give low values 1.01 | locus YLR102C, strain apc9, hits give low values 0.996 | locus YLR113W, strain HOG1, hits give low values 1.04 | locus YLR221C, strain rsa3, hits give low values 0.945 | locus YLR258W, strain gsy2, hits give low values 0.969 | locus YLR262C, strain YPT6 (second series), hits give low values 0.938 | locus YLR262C, strain YPT6, hits give low values 0.953 | locus YLR268W, strain sec22, hits give low values 0.909 | locus YLR320W, strain mms22, hits give low values 0.941 | locus YLR330W, strain CHS5, hits give low values 1.04 | locus YLR342W, strain FKS1 (second series), hits give low values 0.95 | locus YLR342W, strain FKS1, hits give low values 0.994 | locus YLR357W, strain rsc2, hits give low values 1 | locus YLR370C, strain arc18, hits give low values 0.999 | locus YLR371W, strain rom2, hits give low values 0.989 | locus YLR384C, strain iki3, hits give low values 0.993 | locus YML016C, strain PPZ1, hits give low values 0.997 | locus YML032C, strain rad52, hits give low values 0.989 | locus YML120C, strain ndi1, hits give low values 0.998 | locus YML124C, strain tub3, hits give low values 0.997 | locus YMR058W, strain fet3, hits give low values 0.988 | locus YMR078C, strain ctf18, hits give low values 1.01 | locus YMR125W, strain sto1, hits give low values 0.989 | locus YMR129W, hits give low values 0.999 | locus YMR205C, strain PFK2, hits give low values 0.88 | locus YMR223W, strain ubp8, hits give low values 0.934 | locus YMR231W, strain pep5, hits give low values 0.999 | locus YMR263W, strain SAP30, hits give low values 1 | locus YMR307W, strain GAS1, hits give low values 0.956 | locus YNL067W, strain RPL9B, hits give low values 1.01
active: locus YKR001C, strain vps1, hits give low values 0.862 | locus YLR418C, strain cdc73, hits give low values 0.77
